Test results as given in PubChem BioAssay AID1554 (Broad Institute, 2009).
In all, about 300,000 compounds went through this assay and about 520 (0.17%) were called active. Cut-off read from the data, not from the text of the source: active = inhibition above about 50%; inconclusive = no clear call, values can overlap the other calls; inactive = below that. The entries come from a sample that favours actives as a whole.

Experiment: PubChem AID 1554
Conditions: BJeLR (HRASV12) viability, CellTiter-Glo ATP luminescence, 48 h; stronger effect = higher value; concentration not given here

| SMILES | inhibition |
| --- | --- |
| CCCn1c(=N)n(CC(=O)c2ccc(Cl)c(Cl)c2)c2ccccc21 | 3.45% (inactive) |
| O=C(NCc1ccco1)c1ccc(NS(=O)(=O)c2cccc([N+](=O)[O-])c2)cc1 | 5.53% (inactive) |
| CN(C)CCN(Cc1ccccc1)S(=O)(=O)c1csc(C(N)=O)c1 | 7.25% (inactive) |
| O=C(c1cccc(F)c1)N1CCC(O)(c2cccnc2)CC1 | 1.27% (inactive) |
| Cc1cc(Oc2ccc(Cl)cc2)nc(SCC(=O)c2ccccc2)n1 | -7.21% (inactive) |
| O=C(/C=C/c1ccc([N+](=O)[O-])o1)NNC(=O)c1ccc(F)cc1 | 60.3% (active) |
| COc1ccc(Nc2ncc(F)c(N3CCOCC3)n2)cc1 | -4.96% (inactive) |
| O=C(/C=C/c1ccco1)Nc1cccc(-c2nc3ccccc3[nH]2)c1 | -10.7% (inactive) |
| Nc1ccc(-n2nncc2-c2ccco2)cc1 | 11.6% (inactive) |
| Cc1ccc(CN2CCNC(=O)C2CC(=O)NCc2csc(C(C)C)n2)cc1 (stereo unspecified) | -3.33% (inactive) |
| COc1cc(OC)cc(C(=O)N[C@H](C(=O)OCC(=O)NC(C)c2ccccc2)C(C)C)c1 (stereo partly specified) | -3.17% (inactive) |
| CSc1nc(C)nc(C2CC2)c1C#N | -2.16% (inactive) |
| COc1ccccc1C1C2=C(COC2=O)Nc2cc3c(cc21)OCO3 (stereo unspecified) | 71.8% (active) |
| O=c1[nH]snc1-c1c(Cl)cccc1Cl | 1.3% (inactive) |
| O=C(CN1C(=O)c2cccnc2Oc2ccc(Cl)cc21)NCCc1ccccc1 | 2.42% (inactive) |
| CC12CCC(C(=O)N(CCC#N)CCC#N)(CC1=O)C2(C)C (stereo unspecified) | -15.4% (inactive) |
| COc1ccc(C2=NS(=O)(=O)N(C)C(C(=O)N3CCCCC3)=C2)cc1 | -1.58% (inactive) |
| Brc1ccc2ncnc(NCc3cccnc3)c2c1 | 4.75% (inactive) |
| Cc1ccc(O)c(/C=N/NC(=O)COc2ccc3c(C)cc(=O)oc3c2)c1 | -1.41% (inactive) |
| Cc1ccc(/C=C/C(=O)Nc2ccc([N+](=O)[O-])c(NC(=O)/C=C/c3ccc(C)o3)c2)o1 | -29.1% (inactive) |
| CCCCCC(O)(CCN1CCCCC1)c1ccccc1 (stereo unspecified) | -2.94% (inactive) |
| O=C(NCc1ccccc1Cl)c1ccc2c(=O)n(CC3CCCO3)c(=S)[nH]c2c1 (stereo unspecified) | 9.1% (inactive) |
| COc1ccc(/C=C(\C#N)c2c[nH]c3ccccc23)cc1 | 52.5% (active) |

| SMILES | inhibition |
| --- | --- |
| CCOC(=O)c1cccc(NC(=O)CCn2nnc3ccccc32)c1 | 5.93% (inactive) |
| COCCNC(=S)N1CCN(C)CC1 | 6.68% (inactive) |
| O=C(NCc1ccc2c(c1)OCO2)c1sccc1Br | -9.24% (inactive) |
| Cc1nnc(NC(=O)/C=C/c2ccco2)s1 | 2.63% (inactive) |
| O=C(Oc1ccc(Br)cc1)c1cccnc1 | -11.9% (inactive) |
| CCN1C(=O)N[C@@H](c2ccccc2)C(C(=O)OC)=C1C | 2.76% (inactive) |
| CCOC(=O)c1sc(C)c2c1NC(C)(c1cccc3ccccc13)NC2=O (stereo unspecified) | -6.51% (inactive) |
| CCOc1ccc2[nH]c3nc(SCC(=O)NC4CCCC4)nnc3c2c1 | 19.9% (inactive) |
| O=C(NC(Nc1nc2ccc([N+](=O)[O-])cc2s1)(C(F)(F)F)C(F)(F)F)c1ccccc1 | 77.1% (active) |
| COc1ccc(C(=O)N[C@H](C(=O)NCc2ccccc2)C(C)C)cc1 | -8.87% (inactive) |
| CC(C)n1c(-c2ccncc2)n[nH]c1=S | -1.2% (inactive) |
| CCOC(=O)c1c(N)sc2c1CCCC2=O | 7.59% (inactive) |
| COC(=O)CN1C(=O)C(C)(C)Oc2ccc(C(=O)Nc3cccc(OC)c3)cc21 | -4.31% (inactive) |
| COc1ccc(CNC(=O)CCC(=O)Nc2nnc(C(C)C)s2)cc1 | 2.41% (inactive) |
| COc1ccccc1NC(=O)c1cc(N2C(=O)C3C4CCC(C4)C3C2=O)ccc1Cl (stereo unspecified) | -10.4% (inactive) |
| CC1COc2ccccc2N1S(=O)(=O)c1ccccc1 (stereo unspecified) | -0.313% (inactive) |
| O=C(Oc1ccc(-c2nc(-c3ccccn3)no2)cc1)c1ccccc1 | 61.8% (active) |
| O=C(NNc1c2ccccc2nc2ccccc12)c1cc2ccccc2cc1O | 11.9% (inactive) |
| CC12C(=O)N(n3cnnc3)C(=O)C1C1C=CC2C1 (stereo unspecified) | 6.14% (inactive) |
| Cc1c(NC(=O)Nc2cccc([N+](=O)[O-])c2)c(=O)n(-c2ccccc2)n1C | 1.78% (inactive) |
| COc1c(C(=O)N2CCCC2)ccc2ccccc12 | -16.2% (inactive) |
| Cc1[nH]c(C)c(S(=O)(=O)N2CCN(c3cccc(C(F)(F)F)c3)CC2)c1C(=O)N1CCCCC1 | 0.76% (inactive) |
| O=C(NCCOc1cccnc1)c1ccc(OC2CCN(Cc3ccccn3)CC2)cc1 | 113% (active) |

| SMILES | inhibition |
| --- | --- |
| COc1cc(NS(=O)(=O)c2ccc(NC(=O)CN3C(=O)c4ccccc4C3=O)cc2)ncn1 | -1.96% (inactive) |
| CSCCC(NC(=O)COc1ccccc1)C(=O)OCCOc1ccc(F)cc1 (stereo unspecified) | -6.51% (inactive) |
| CCOc1c(N2CCCCC2)c(=O)c1=O | 5.32% (inactive) |
| CC[C@]1(O)C[C@@H]2CN(CCc3c([nH]c4ccccc34)[C@@](C(=O)OC)(c3cc4c(cc3OC)N(C)[C@H]3[C@@](O)(C(=O)OC)[C@H](OC(C)=O)[C@]5(CC)C=CCN6CC[C@]43[C@@H]65)C2)C1 | 69.1% (active) |
| CC(NC(=O)CCCC1CCCCC1)c1ccc(S(N)(=O)=O)cc1 (stereo unspecified) | 10.8% (inactive) |
| CC1(C)CC(N2CCN(C(c3ccccc3)c3ccccc3)CC2)=CC(=[N+]2CCCCC2)C1 | 70.6% (active) |
| C/C(=N/NC(=O)CN1CCN(S(=O)(=O)c2ccc(Br)cc2)CC1)c1ccncc1 | 4.03% (inactive) |
| O=C(NNC(=O)c1ccccc1[N+](=O)[O-])Nc1ccccc1C(F)(F)F | 1.35% (inactive) |
| CC(C)Cc1nnc(NC(=O)CN2C(=O)NC3(CCCCC3)C2=O)s1 | 4.35% (inactive) |
| Cc1ccc(NC(=O)/C(=C/c2ccc([N+](=O)[O-])cc2)NC(=O)c2ccccc2)cc1 | -1.53% (inactive) |
| Cn1cc(CNC(=O)c2ccc(OC3CCN(Cc4ccccn4)CC3)cc2)cn1 | 2.21% (inactive) |
| O=c1c(Cl)c(NC2CC2)cnn1-c1ccccc1 | -3.03% (inactive) |
| Cn1cc(CCC(=O)N2CCCC(C(=O)c3ccc(C(C)(C)C)cc3)C2)cn1 (stereo unspecified) | -7.89% (inactive) |
| COc1ccc2c(c1)N(C)/C(=C1/SC(=S)N(NC(C)=O)C1=O)S2 | 1.69% (inactive) |
| CC[C@]1(O)CC2CN(CCc3c([nH]c4ccccc34)[C@@](C(=O)OC)(c3cc4c(cc3OC)N(C=O)[C@H]3[C@@](O)(C(=O)OC)[C@H](OC(C)=O)[C@]5(CC)C=CCN6CC[C@]43[C@@H]65)C2)C1 (stereo partly specified) | 34.8% (inactive) |
| COC(=O)c1c(C(=O)OC)c(-c2cccc(C)c2)n2c1CS(=O)C2 (stereo unspecified) | 0.411% (inactive) |
| CN(C)/C=C(\C#N)C(=O)c1cccnc1Oc1ccc(F)cc1F | -6.11% (inactive) |
| COc1cc(C(CCN2CCN(c3ccccc3)CC2)c2c(OC)cc(OC)c3ccc(=O)oc23)cc(OC)c1OC (stereo unspecified) | -7.5% (inactive) |
| CC[C@H]1CC2CN3CCc4c([nH]c5ccccc45)C(C(=O)OC)(C2)C13 (stereo partly specified) | 2.65% (inactive) |
| COc1ccc(NC(=O)C(C)N2c3cccc4cccc(c34)S2(=O)=O)c(OC)c1 (stereo unspecified) | -7.67% (inactive) |
| CCOc1ccc(C(CC(=O)O)n2cnnn2)cc1OC (stereo unspecified) | -0.928% (inactive) |
| Cc1ccc(CSCCNC(=O)CN(c2ccc(F)cc2)S(C)(=O)=O)cc1 | -8.45% (inactive) |
| Cc1ccc(Nc2cc(C)nc3c(C)ccc([N+](=O)[O-])c23)cc1 | -0.482% (inactive) |

| SMILES | inhibition |
| --- | --- |
| N#Cc1c(-c2cccs2)nc(SCC(=O)c2ccc(Br)cc2)[nH]c1=O | -2.63% (inactive) |
| O=S(=O)(Cc1noc(-c2ccc(OC(F)(F)F)cc2)n1)c1ccc(F)cc1 | -11.6% (inactive) |
| COC(=O)c1c(NC(=O)c2ccccc2F)sc2c1C(C(=O)OC)CC2 (stereo unspecified) | -1.69% (inactive) |
| CNS(=O)(=O)c1cccc(C(=O)NC2CCCc3ccccc32)c1 (stereo unspecified) | -3.04% (inactive) |
| COc1cccc(-c2cc(C(=O)N3CCN(c4ccccc4OC)CC3)no2)c1 | -5.2% (inactive) |
| Cc1ccc(NC(=O)c2cnc(SCC(=O)NCC3CCCO3)n(C)c2=O)cc1 (stereo unspecified) | 1.95% (inactive) |
| CC1CN(C2CCN(C(=O)COc3ccccc3)CC2)CC(C)O1 (stereo unspecified) | -0.241% (inactive) |
| O=C(N/N=C/c1ccc([N+](=O)[O-])o1)c1cn(-c2ccccc2)nc1-c1ccc(F)cc1 | -4.37% (inactive) |
| COCCNS(=O)(=O)c1cc(Br)ccc1OC | -2.67% (inactive) |
| COC(=O)C(C(=O)Nc1cccc(Cl)c1C)C1CCCC1 (stereo unspecified) | -7.59% (inactive) |
| CCOC(=O)COc1ccc([N+](=O)[O-])cc1 | -3.89% (inactive) |
| CCCOc1ccc(C(=O)C(CCC(CNCC)C(=O)c2ccc(OCCC)cc2)CNCC)cc1 (stereo unspecified) | 137% (active) |
| Cc1ccc(S(=O)(=O)n2cccc2CO)cc1 | -3.34% (inactive) |
| CSc1n[nH]c(=S)n1N | 6.98% (inactive) |
| COc1ccc(S(=O)(=O)N2CCCCCC2)cc1C(=O)N(C)Cc1cccc(OC)c1OC | -3.35% (inactive) |
| Clc1ccc2c(c1)C1=C(C(c3ccncc3)O2)C(c2ccc(Br)cc2)n2ncnc2N1 (stereo unspecified) | -10% (inactive) |
| CCC(C)Sc1nc2c(cnn2-c2ccc(F)cc2)c(=O)[nH]1 (stereo unspecified) | -2.29% (inactive) |
| COc1ccc(/C=C/C2=CC(C)(C)NC(=S)N2)c(OC)c1 | -7.98% (inactive) |
| Oc1ccc2ccccc2c1N=Nc1nccs1 | 77.1% (active) |
| CCCOc1ccc(C(=O)CCC(=O)OC(C)C(=O)Nc2ccc(NC(C)=O)cc2)cc1 (stereo unspecified) | 0.465% (inactive) |
| CC(=O)c1ccc(N2Cc3ccccc3C2)cc1 | -5.06% (inactive) |
| O=C(c1ccc(OC2CCN(Cc3ccccn3)CC2)cc1)N1CCCCCC1 | -3.12% (inactive) |
